From PubChem BioAssay AID603 (National Center for Advancing Translational Sciences (NCATS), 2007)
In all, about 71,000 compounds went through this assay and about 180 (0.25%) were called active. The sample as a whole holds a higher share of actives than the screen did. Unmarked numbers belong to inactive results. Calls follow the shape of the dose curve; as a rule, active = well fitted curve in the direction sought with a large enough effect; inconclusive = small, poorly fitted or top-dose-only effect; inactive = flat fitted curve, though single readings scatter.

System: DNA polymerase III holoenzyme (E. coli)
Test: qHTS Assay for Inhibitors of DNA Polymerase III Holoenzyme System
Conditions: reconstituted DNA polymerase III holoenzyme replication, biochemical; series mostly up to 57.1 µM; activity change, negative = inhibition: at the top concentration
Protocol: NIH Molecular Libraries Screening Centers Network [MLSCN]
NIH Chemical Genomics Center [NCGC]
Assay Provider: Charles McHenry, University of Colorado
E. coli DNA polymerase III holoenzyme complex was assayed for DNA production by fluorescent detection of the double-stranded DNA product with PicoGreen dye. The holoenzyme complex was reconstituted from the following purified protein components: DNA Polymerase III, beta subunit processivity factor, SSB single-stranded DNA binding protein, and Primase. Single-stranded, circular M13Gori was used as a substrate with dNTPs and NTPs also supplied to the substrate reagent. Compounds from the NCGC collection were incubated with the holoenzyme mixture for 15 min at room temperature to allow binding to occur, and then the reaction was started by the addition of substrate. After 30 min incubation at room temperature, PicoGreen solution containing EDTA was added to stop the reaction and to visualize the double-stranded DNA produced. Reaction progress was measured in a ViewLux CCD imager in fluorescence intensity mode by using 480 nm excitation and 540 nm emission filter set.
NCGC Assay Protocol Summary:
Buffer. 50 mM Hepes-KOH, pH 7.5, 5 % Glycerol, 0.02% NP40, 30 mM potassium;
glutamate, 1.5 mM Magnesium Acetate, 16 uM TCEP.
Buffer in columns 3 and 4 as negative control (no enzyme).
Substrate solution: 5 uM each dATP, dGTP, dCTP and TTP, 50 uM each GTP, CTP, UTP and 200 uM ATP, 1.4 nM M13gori (final concentrations).
Enzyme: 154 nM SSB, 2 nM Primase, 1 nM Beta, 0.35 nM Pol III (final concentrations).
PicoGreen/EDTA: 10 mM Tris-HCl, 10 mM EDTA, 5 uM PicoGreen (final concentrations).
Control titration: ChemBridge 5805060 (from 10 mM, then 1:2, in duplicate) was pin-transferred to upper half of column 2.
Three uL of holoenzyme mixture were dispensed to 1536-well Greiner black solid bottom plates. Compounds and controls (23 nL) were transferred via Kalypsys PinTool. The plates were incubated for 15 min at room temperature, and then 1 uL of substrate solution was added to start the reaction. After room temperature incubation for 35 minutes, 1 uL of PicoGreen solution was added to each well and the plates were read 480 nm excitation and 540 nm emission using ViewLux (Perkin-Elmer) High-throughput CCD imager and fluorescence protocol settings.
Keywords: NIH Roadmap, MLSCN, MLI, MLSMR, qHTS, NCGC, DNA Polymerase III, DNAPol3, DNAPoly3, DNA replication targets
% is scaled to controls: 0 for no effect and ±100 for the full control effect.

**Q.** How did the “activity change, negative = inhibition” value turn out when `COc1ccc(Cn2cccc(NC(=O)Nc3ccc(C#N)cc3)c2=O)cc1` was run?
**A.** The value was -2.6%.

**Q.** For `COC(=O)[C@H](C)[C@H]1C[C@]1(C)[C@H](NC(=O)OCc1ccccc1)c1ccccc1`, which “activity change, negative = inhibition” value is on record?
**A.** The value was -3.5%.

**Q.** With `CC(C)NC(=O)CCCn1c(=S)[nH]c2cc3c(cc2c1=O)OCO3` as the molecule, how does the “activity change, negative = inhibition” value read?
**A.** The value was -4.2%.

**Q.** How did the “activity change, negative = inhibition” value turn out when `COCCn1nnnc1C(c1ccccc1Cl)N1CCN(c2ccccc2OC)CC1` (centres undefined) was run?
**A.** Its value is -7.9%.

**Q.** How did the “activity change, negative = inhibition” value turn out when `O=C1c2cccc3cccc(c23)N1CN1CCN(c2ccccn2)CC1` was run?
**A.** The value was -6.4%.

**Q.** For `CC(C)c1cc(CN(C)C)c(O)c(C(C)(C)C)c1`, which activity change, negative = inhibition is on record?
**A.** Its activity change, negative = inhibition is -6.4% [at 11.4 µM].

**Q.** With `CCn1c(CSc2ncccn2)nnc1SCC(=O)N1c2ccccc2CC1C` (centres undefined) as the molecule, how does the “activity change, negative = inhibition” value read?
**A.** Its value is -3.1%.

**Q.** How did the “activity change, negative = inhibition” value turn out when `Cc1cc(C)cc(N(CC(=O)NCC2CCCO2)S(=O)(=O)c2c(C)noc2C)c1` (centres undefined) was run?
**A.** The value was 1.2%.

**Q.** With `COc1ccc(C(=O)N2CCC3(CC2)CCN(c2ccccn2)CC3)cc1` as the molecule, how does the “activity change, negative = inhibition” value read?
**A.** The value was -5.7%.

**Q.** With `O=C(c1cc(C(F)(F)F)cc(C(F)(F)F)c1)N1CCC[C@@]2(CCN(c3ccccn3)C2)C1` as the molecule, how does the “activity change, negative = inhibition” value read?
**A.** The value was -5.9%.

**Q.** With `C[C@@H]1O[C@@H](O[C@@H]2[C@@H](O)[C@H](OCCc3ccc(O)c(O)c3)O[C@H](CO[C@@H]3O[C@H](CO)[C@@H](O)[C@H](O)[C@H]3O)[C@H]2OC(=O)/C=C/c2ccc(O)c(O)c2)[C@H](O)[C@H](O)[C@H]1O` as the molecule, how does the “activity change, negative = inhibition” value read?
**A.** Its value is 4.8%.

**Q.** `COCCn1c(=O)c(CCc2ccccc2)nc2cncnc21` was tested. Which “activity change, negative = inhibition” value did it give?
**A.** Its value is -7.4%.

**Q.** For `CCOC(=O)c1nnn(CC(=O)Nc2cccc(F)c2)c1C(=O)OCC`, which “activity change, negative = inhibition” value is on record?
**A.** Its value is -1%.

**Q.** For `CC(C)Cc1ccc(S(=O)(=O)N2CCN(C(=O)c3ccco3)CC2)cc1`, which “activity change, negative = inhibition” value is on record?
**A.** Its value is 0.3%.

**Q.** With `CCCn1c(-c2ccc(F)cc2)nc2c(NCC3CCCN3CC)nc(C)nc21` (centres undefined) as the molecule, how does the “activity change, negative = inhibition” value read?
**A.** Its value is -1.2%.

**Q.** With `CC1Cc2nc(SCC(=O)Nc3ccccc3F)n(C)c(=O)c2S1` (centres undefined) as the molecule, how does the “activity change, negative = inhibition” value read?
**A.** Its value is -4.2%.

**Q.** For `O=C1CN(C(=O)COC(=O)C2CC(=O)N(Cc3ccco3)C2)c2ccccc2N1` (centres undefined), which “activity change, negative = inhibition” value is on record?
**A.** The value was -5.6%.

**Q.** How did the “activity change, negative = inhibition” value turn out when `COc1ccc(-n2ncc3c(N4CCCc5ccccc54)ncnc32)cc1` was run?
**A.** Its value is 0.2%.

**Q.** With `O=C(CSc1nnc(-c2ccncc2)n1C1CCCCC1)Nc1ccccc1` as the molecule, how does the “activity change, negative = inhibition” value read?
**A.** Its value is -3%.

**Q.** `CCOC(=O)C1Cn2c(nc3c(c2=O)C(C)(CC)Cc2ccccc2-3)S1` (centres undefined) was tested. Which “activity change, negative = inhibition” value did it give?
**A.** The value was 2.7%.

**Q.** Which “activity change, negative = inhibition” value does the source give for `C[C@@H](C(=O)Nc1ccc2ccccc2c1)[C@@H]1C[C@@]1(C)[C@@H](NC(=O)c1cccnc1)c1ccccc1` here?
**A.** The value was 2.5%.

**Q.** Which “activity change, negative = inhibition” value does the source give for `COC(=O)C1(C)C=CCN1C(=O)c1ccccc1` (centres undefined) here?
**A.** Its value is -2.1%.

**Q.** For `COC(=O)C1(Cc2ccccc2)C=C2C(=C(C)C(=O)C2C)CN1` (centres undefined), which “activity change, negative = inhibition” value is on record?
**A.** Its value is -5.5%.

**Q.** `CCN(CC)S(=O)(=O)c1ccc(NC(=O)CN(c2cccc(F)c2)S(C)(=O)=O)cc1` was tested. Which “activity change, negative = inhibition” value did it give?
**A.** Its value is -3.6%.

**Q.** `O=C(O)c1c(Br)c(Br)c(Br)c(Br)c1C1c2ccc(O)cc2Oc2cc(O)ccc21` was tested. Which Potency did it give?
**A.** Its Potency is 0.0251 µM (active).

**Q.** For `O=C(Nc1cccc(F)c1)N1CC2(CCN(C(=O)c3cnccn3)CC2)C1`, which “activity change, negative = inhibition” value is on record?
**A.** Its value is -9%.

**Q.** With `Cc1cn(C2C=CC(CO)O2)c(=O)[nH]c1=O` (centres undefined) as the molecule, how does the “activity change, negative = inhibition” value read?
**A.** The value was 0%.

**Q.** `CCC(C)(C)n1nnnc1C(c1cccs1)N1CCN(c2nc3ccccc3s2)CC1` (centres undefined) was tested. Which “activity change, negative = inhibition” value did it give?
**A.** The value was -3.1%.

**Q.** `NCCNCC1CCNCC1` was tested. Which activity change, negative = inhibition did it give?
**A.** Its activity change, negative = inhibition is -9.7% [at 11.4 µM].

**Q.** Which “activity change, negative = inhibition” value does the source give for `Cc1cccn2c(=O)c3cc(C(=O)NCc4ccccn4)n(C)c3nc12` here?
**A.** Its value is -3.4%.

**Q.** `COc1cccc(-c2cc3nc4c(c(N5CCC6(CC5)OCCO6)n3n2)CCCC4)c1` was tested. Which “activity change, negative = inhibition” value did it give?
**A.** The value was -4.6%.

**Q.** `COc1ccc(CNc2ncnc3ccc(-c4cccnc4)cc23)c(OC)c1` was tested. Which “activity change, negative = inhibition” value did it give?
**A.** Its value is 17.7%.

**Q.** Which “activity change, negative = inhibition” value does the source give for `CN(C)CCCNC(=O)c1ccc2[nH]c3ccccc3c2c1` here?
**A.** The value was -5.1%.

**Q.** `O=S(=O)(c1cccc(S(=O)(=O)N2CCC(n3nnc4ccccc43)CC2)c1)N1CCCCC1` was tested. Which “activity change, negative = inhibition” value did it give?
**A.** Its value is -5.3%.

**Q.** For `N#Cc1ccccc1-c1ccc2ncnc(NCc3cccnc3)c2c1`, which “activity change, negative = inhibition” value is on record?
**A.** The value was -7.4%.

**Q.** Which activity change, negative = inhibition does the source give for `O=C1c2ccccc2C(=O)N1CCCSc1ccccc1` here?
**A.** The activity change, negative = inhibition was -7.1% [at 11.4 µM].

**Q.** Which “activity change, negative = inhibition” value does the source give for `CN(C)C(=O)c1ccc(-c2cncnc2NC2CCNCC2)cc1` here?
**A.** Its value is -0.4%.

**Q.** Which “activity change, negative = inhibition” value does the source give for `CN1CCCC(OC(=O)COc2ccc(Br)cc2)C1` (centres undefined) here?
**A.** Its value is -3.3%.

**Q.** With `N#Cc1c(NC(=O)CSc2nc3ccccc3c(=O)n2Cc2ccco2)sc2c1CCCC2` as the molecule, how does the “activity change, negative = inhibition” value read?
**A.** Its value is -1.2%.

**Q.** `N#Cc1c(N)sc2c1CCN(C(=O)OCc1ccccc1)C2` was tested. Which “activity change, negative = inhibition” value did it give?
**A.** The value was -0.3%.

**Q.** For `COc1ccc(-c2nnc(SCC(=O)NC3CCCCC3)o2)cc1OC`, which “activity change, negative = inhibition” value is on record?
**A.** Its value is -1.4%.

**Q.** `COc1cc(=O)[nH]c(=O)n1C(=O)Cc1ccccc1` was tested. Which “activity change, negative = inhibition” value did it give?
**A.** Its value is -6%.

**Q.** How did the “activity change, negative = inhibition” value turn out when `Cc1c(NC(=O)C(C)OC(=O)c2cc3c4ccccc4n(C)c3s2)c(=O)n(-c2ccccc2)n1C` (centres undefined) was run?
**A.** Its value is -9%.

**Q.** Which activity change, negative = inhibition does the source give for `Cc1cc(C)cc(N(CC(=O)Nc2c(C)n(C)n(-c3ccccc3)c2=O)S(C)(=O)=O)c1` here?
**A.** The activity change, negative = inhibition was 2.7% [at 11.4 µM].

**Q.** Which “activity change, negative = inhibition” value does the source give for `CC[C@]1([C@H]2O[C@@H]([C@@H]3O[C@](O)(CO)[C@@H](C)C[C@H]3C)C[C@H]2C)CC[C@@H]([C@]2(C)CC[C@@]3(C[C@@H](O)[C@@H](C)[C@@H]([C@H](C)[C@H](OC)[C@H](C)C(=O)O)O3)O2)O1` here?
**A.** Its value is -3.8% [at 25.6 µM].

**Q.** Which “activity change, negative = inhibition” value does the source give for `CC(=O)N1[C@H](C)C=C[C@]1(Cc1ccccc1)C(=O)NCc1ccccn1` here?
**A.** The value was 10.3%.

**Q.** For `CC(=O)NC(C)c1nc2ccccc2n1Cc1ccccc1F` (centres undefined), which “activity change, negative = inhibition” value is on record?
**A.** Its value is -0.1%.

**Q.** `COc1ccc(OC)c(CN2C(=O)CCC2(C)C(=O)NC2CCCCCC2)c1` (centres undefined) was tested. Which “activity change, negative = inhibition” value did it give?
**A.** The value was -4.8%.

**Q.** With `O=C(Nc1ccccc1C(=O)N1CCOCC1)C1CCC(=O)N1C1CCCC1` (centres undefined) as the molecule, how does the “activity change, negative = inhibition” value read?
**A.** Its value is -7.4%.

**Q.** How did the “activity change, negative = inhibition” value turn out when `COc1cccc2sc(Nc3nc(C)c(C(C)=O)s3)nc12` was run?
**A.** Its value is -4.5%.

**Q.** With `O=C(C1CCCO1)N1CCC(c2nc3ccccc3[nH]2)CC1` (centres undefined) as the molecule, how does the “activity change, negative = inhibition” value read?
**A.** The value was -5.1%.

**Q.** For `Cc1ccc(S(=O)(=O)Nc2ccccc2CNc2c(C)n(C)n(-c3ccccc3)c2=O)cc1`, which “activity change, negative = inhibition” value is on record?
**A.** Its value is -1.6%.

**Q.** Which “activity change, negative = inhibition” value does the source give for `O=C(NCCCN1CCCCCC1)c1ccc(N2CCCC2=O)cc1` here?
**A.** The value was -2.7%.

**Q.** Which “activity change, negative = inhibition” value does the source give for `COC(=O)C1=C(C)N(C)C(C)=C(C(=O)OC)C1c1cccc(Br)c1` here?
**A.** The value was 2.8%.
